# Data published in a collection of fitness landscapes (doi:10.1016/j.celrep.2020.107928).
# Whole data set: some 81,000 sequences, median “one-hybrid fitness for binding parS DNA” near -0.17, cut for the highest 2% near 0.51. The sample as a whole holds a higher share of the highest values than the screen did.
# B1: Caulobacter ParB omega fusion; a variant is named by its letters at X, in order, B8GW30 (parent)
# chain: MESVVVGEPGMSEGRRGLGRGLSALLGEVDAAPAQAPGEQLGGSREAPIEILQRNPDQPRRTFREEDLEDLSNSIREKGVLQPILVRPSPDTAGEYQIVAGERAWRAAQRAGLKTVPIMVRELDDLAVLEIGIIENVQRADLNVLEEALSYKVLMEKFERTQENIAQTIGKSXSHVANXMRLLXLPDEVQSYLVSGELTAXHARAIAAAADPVALAKQIIEGGLSVRETEALARKAPNLSAGKSKGGRPPRVKDTDTQALESDLSSVLGLDVSIDHRGSTGTLTITYATLEQLDDLCNRLTRGI
# Variants of: B1
# Experiment: one-hybrid fitness for binding parS DNA (scaled: cognate 1, non-cognate 0); higher = stronger binding
# Conditions: with parS DNA site
# Outline: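 Selection: bacterial one-hybrid in E. coli USO, HIS3 reporter with the site 19 bp from the promoter, 48 hours at 37°C on M9-minus-histidine plus 0.1 mM IPTG and 5 mM 3-AT. Libraries were Caulobacter ParB with four randomised specificity codons, sequenced on Illumina before and after selection. Fitness is the rescaled log change in variant-to-wild-type read ratio, anchored to the cognate and non-cognate sites.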
row,Variant,one-hybrid fitness for binding parS DNA
1,PNWL,≤ 0.2
2,PCED,≤ 0.2
3,HNST,≤ 0.2
4,SHDR,≤ 0.2
5,PGRS,≤ 0.2
6,GDYR,≤ 0.2
7,GWST,≤ 0.2
8,QTYA,≤ 0.2
9,NGRC,≤ 0.2
10,RWQG,0.741
11,RWWR,≤ 0.2
12,RWQM,≤ 0.2
13,RWDG,0.616
14,RWDK,≤ 0.2
15,RWCM,≤ 0.2
16,RWWG,0.641
17,RWWY,≤ 0.2
18,RWCG,0.688
19,RWQK,≤ 0.2
20,RWCR,≤ 0.2
21,RWDF,≤ 0.2
22,QCIG,≤ 0.2
23,ILHY,≤ 0.2
24,PETC,≤ 0.2
25,RDAC,≤ 0.2

row,Variant,one-hybrid fitness for binding parS DNA
1,CSPC,≤ 0.2
2,WCDG,≤ 0.2
3,TEMT,≤ 0.2
4,QRMV,≤ 0.2
5,PGQN,≤ 0.2
6,RFNK,0.203
7,YQGC,≤ 0.2
8,RRKR,≤ 0.2
9,RRVC,0.673
10,RRKQ,≤ 0.2
11,RRKC,0.649
12,PLTK,≤ 0.2
13,INSY,≤ 0.2
14,ENFG,≤ 0.2
15,RTYR,≤ 0.2
16,RTRK,≤ 0.2
17,RTQT,0.925
18,RTWT,0.916
19,RTRD,≤ 0.2
20,RTYK,≤ 0.2
21,RTQM,0.352
22,RTRT,0.747
23,RTYT,0.952
24,RTQQ,≤ 0.2
25,RTWH,0.254

row,Variant,one-hybrid fitness for binding parS DNA
1,RTWN,0.461
2,RGTV,≤ 0.2
3,KKRF,≤ 0.2
4,SRPQ,≤ 0.2
5,ITEL,≤ 0.2
6,RTGP,≤ 0.2
7,RTGR,≤ 0.2
8,RTSF,0.246
9,RTGT,0.912
10,RTST,0.91
11,RTSK,≤ 0.2
12,TRWL,≤ 0.2
13,HSDW,≤ 0.2
14,HVPD,≤ 0.2
15,GQVR,≤ 0.2
16,FGAG,≤ 0.2
17,NLVS,≤ 0.2
18,RHVM,≤ 0.2
19,RHKF,0.255
20,RHKK,≤ 0.2
21,RHKT,0.745
22,RHVT,0.637
23,RHVK,≤ 0.2
24,TMRL,≤ 0.2
25,CWHG,0.244

row,Variant,one-hybrid fitness for binding parS DNA
1,MPLG,≤ 0.2
2,YPFR,≤ 0.2
3,RTVG,0.979
4,RTKN,0.441
5,RTVD,≤ 0.2
6,RTKR,≤ 0.2
7,RTKG,0.872
8,RTVH,≤ 0.2
9,KCHG,≤ 0.2
10,GQFL,≤ 0.2
11,PQKC,≤ 0.2
12,NWQS,≤ 0.2
13,RRFN,0.314
14,RRAD,≤ 0.2
15,RRFP,≤ 0.2
16,RRAS,0.652
17,RRFS,0.743
18,RRFH,≤ 0.2
19,RRAH,≤ 0.2
20,RRAN,0.583
21,RCAN,0.477
22,MEPC,≤ 0.2
23,GRGV,≤ 0.2
24,MVCR,≤ 0.2
25,PWNF,≤ 0.2

row,Variant,one-hybrid fitness for binding parS DNA
1,ATEL,≤ 0.2
2,REGS,≤ 0.2
3,FMKF,≤ 0.2
4,IDST,≤ 0.2
5,HFES,≤ 0.2
6,QITI,≤ 0.2
7,LTWC,≤ 0.2
8,ADCT,≤ 0.2
9,ENNV,≤ 0.2
10,DYSL,≤ 0.2
11,RCCY,0.526
12,RSCY,0.47
13,RMCY,0.509
14,RPCY,≤ 0.2
15,WWVS,≤ 0.2
16,TIHD,≤ 0.2
17,VITG,≤ 0.2
18,YPSN,≤ 0.2
19,RLPH,≤ 0.2
20,RLPP,≤ 0.2
21,RLPG,0.755
22,RLIK,≤ 0.2
23,RLIG,0.934
24,RLIY,0.437
25,NLNR,≤ 0.2

row,Variant,one-hybrid fitness for binding parS DNA
1,YYRR,≤ 0.2
2,VLMH,≤ 0.2
3,LVRM,≤ 0.2
4,KHKS,≤ 0.2
5,DGAP,≤ 0.2
6,RWTY,0.37
7,RWTG,0.824
8,RWTS,0.956
9,RWTH,≤ 0.2
10,RWTF,≤ 0.2
11,RWTQ,≤ 0.2
12,RWTR,≤ 0.2
13,RWTN,0.338
14,RWTD,≤ 0.2
15,RWTP,≤ 0.2
16,RWTC,0.79
17,RWTT,0.705
18,SCKV,≤ 0.2
19,RMTE,≤ 0.2
20,EKPG,≤ 0.2
21,PAYN,≤ 0.2
22,HTMF,≤ 0.2
23,AKDP,≤ 0.2
24,FKSC,≤ 0.2
25,TTMG,≤ 0.2

row,Variant,one-hybrid fitness for binding parS DNA
1,PSRP,≤ 0.2
2,QMFV,≤ 0.2
3,YLKH,0.358
4,HKTR,≤ 0.2
5,KKHM,≤ 0.2
6,RCHA,0.626
7,RLHA,0.592
8,RNHA,0.438
9,RAHA,0.613
10,RSHA,0.592
11,RGHA,0.238
12,RWHA,0.378
13,NAHA,≤ 0.2
14,RPHA,≤ 0.2
15,DLHA,≤ 0.2
16,RDHA,≤ 0.2
17,LRPS,≤ 0.2
18,RCFW,0.256
19,MCTC,≤ 0.2
20,CVPM,≤ 0.2
21,SGES,≤ 0.2
22,ADNQ,≤ 0.2
23,SFPL,≤ 0.2
24,TQVG,≤ 0.2
25,TFSM,≤ 0.2

row,Variant,one-hybrid fitness for binding parS DNA
1,PVIS,≤ 0.2
2,NTHA,≤ 0.2
3,RTHA,0.61
4,AFHA,≤ 0.2
5,RMHA,0.603
6,PFHA,≤ 0.2
7,RFHA,0.53
8,DMHA,≤ 0.2
9,RHHA,0.526
10,DTHA,≤ 0.2
11,VHWV,≤ 0.2
12,CRAC,≤ 0.2
13,QHLA,≤ 0.2
14,DKPG,≤ 0.2
15,IKTN,≤ 0.2
16,AQFC,≤ 0.2
17,TGAE,≤ 0.2
18,RVAY,0.464
19,RVFG,0.993
20,RVAM,0.329
21,RVFP,≤ 0.2
22,RVAG,0.999
23,RVFK,≤ 0.2
